Reference: PubChem BioAssay (NCI)
About 83,000 compounds went through this panel and 20% of them were active in at least one assay; those are over-represented in the sample as a whole.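 Results are percent growth after 48 hours of single-concentration exposure. 100 means growth as in untreated cells, lower positive values show inhibition; negative values down to -100 show cell death.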 Values without a mark were called inactive. Active and inactive are the calls of the source. The calls were made as follows: active = growth percent below 10; inactive = the rest.

How the values were obtained:
Assay in all cases: NCI-60 one-dose screen, 48 h (100 = growth as untreated, 0 = no growth, -100 = all killed)
Details in all cases: 10 µM unless noted
SK-MEL-2 melanoma = system: SK-MEL-2 melanoma
EKVX NSCLC = system: EKVX NSCLC
SN12C renal = system: SN12C renal
UO-31 renal = system: UO-31 renal
TK-10 renal = system: TK-10 renal
ACHN renal = system: ACHN renal
CAKI-1 renal = system: CAKI-1 renal
A498 renal = system: A498 renal
CCRF-CEM leukemia = system: CCRF-CEM leukemia
MOLT-4 leukemia = system: MOLT-4 leukemia
SR leukemia = system: SR leukemia
RPMI-8226 leukemia = system: RPMI-8226 leukemia
OVCAR-8 ovarian = system: OVCAR-8 ovarian
OVCAR-5 ovarian = system: OVCAR-5 ovarian
OVCAR-4 ovarian = system: OVCAR-4 ovarian
SK-OV-3 ovarian = system: SK-OV-3 ovarian
IGROV1 ovarian = system: IGROV1 ovarian
OVCAR-3 ovarian = system: OVCAR-3 ovarian
NCI/ADR-RES ovarian = system: NCI/ADR-RES ovarian
HS 578T breast = system: HS 578T breast

Compound | growth (SK-MEL-2 melanoma) | growth (EKVX NSCLC) | growth (SN12C renal) | growth (UO-31 renal) | growth (TK-10 renal) | growth (ACHN renal) | growth (CAKI-1 renal) | growth (A498 renal) | growth (CCRF-CEM leukemia) | growth (MOLT-4 leukemia) | growth (SR leukemia) | growth (RPMI-8226 leukemia) | growth (OVCAR-8 ovarian) | growth (OVCAR-5 ovarian) [%] | growth (OVCAR-4 ovarian) | growth (SK-OV-3 ovarian) | growth (IGROV1 ovarian) | growth (OVCAR-3 ovarian) | growth (NCI/ADR-RES ovarian) | growth (HS 578T breast)
Cc1c2ccccc2nc2c1ccc1cccnc12 | 95.5% | 62.7% | 88.7% | 83.9% | 96.1% | 97.3% | 77% | 80.2% | 77.8% | 68.3% | 85.9% | 64.8% | 91.7% | 83.5 | 51.7% | 116% | 15% | -1.84% (active) | 60.9% | 
O=C(CN1C(=O)/C(=C/c2ccco2)SC1=S)NCCc1c[nH]c2ccc(F)cc12 | 119% | 98.3% | 97.6% | 70.8% | 105% | 101% | 81.8% | 94.5% | 97.1% | 97.7% | 111% | 97.8% | 105% | 105 | 99.7% | 93.7% | 104% | 110% | 99.1% | 95.9%
CC(C)(C)c1cc(C=Nc2cccc(C(F)(F)F)c2)c(O)c(C(C)(C)C)c1 | 102% | 107% | 98.8% | 80.7% | 84.8% | 111% | 90.4% | 108% | 62.5% | 85.3% | 77.7% | 74.5% | 88.1% | 105 | 97.3% | 100% | 105% | 95% | 99.9% | 
CCOC(=O)c1cn2ncnc(Oc3ccc(NC(=O)NC4CC4)c(F)c3)c2c1C | 114% | 96.3% | 95.1% | 70.6% | 119% | 93.5% | 102% | 54.2% | 90.9% | 104% | 84.6% | 84.6% | 99.7% | 103 | 69.7% | 111% | 99.3% | 113% | 99.3% | 
CC(C)CCC[C@@H](C)C1CCC2C3CCC4=C/C(=N/OCCN(C)C)CC[C@]4(C)C3CC[C@@]21C (some centres not stated) | 83.7% | 94.7% | 92.6% | 61.7% | 70.4% | 88.9% | 79.9% | 80.8% | 26.6% | 49.2% | 62.2% | 78.4% | 104% | 83.9 | 88.5% | 93.8% | 48.9% | 89.5% | 89.6% | 
CCCCc1oc2ccccc2c1C(=O)c1ccc(O)cc1 | 99.8% | 92.3% | 71.2% | 78.3% | 101% | 88.8% | 68.4% | 90.9% | 51.9% | 59.7% | 31% | 42.5% | 82.2% | 84.3 | 68.2% | 94.4% | 79.6% | 94.3% | 76.1% | 
CCN(CC)c1ccc(N2C(=O)/C(=C/c3cccs3)SC2=S)cc1 | 110% | 92.2% | 91.5% | 73.3% | 92.9% | 94.3% | 89.7% | 71.1% | 83% | 97.9% | 95.4% | 97% | 99.6% | 95.4 | 81.9% | 113% | 99.4% | 101% | 96.6% | 
CNCc1cccc2c1OCCOCCN(C)C(=O)CN(C)S(=O)(=O)c1ccc(cc1)-c1cnc(N)c(n1)C(=O)N2 | 4.91% (active) | 41.8% | 20.7% | 101% | 11.5% | -2.97% (active) | 27.2% | 70.3% | -18.4% (active) | -1.69% (active) | -16.9% (active) | 88.8% | 2.03% (active) | 33.8 | 42.4% | 8.28% (active) | 51.4% | -25.3% (active) | 102% | 
Cc1c(N2CN3C[C@H](C)N4CN(c5c(C)n(C)n(-c6ccccc6)c5=O)CN5C[C@@H](C)N(C2)C3C54)c(=O)n(-c2ccccc2)n1C (some centres not stated) | 101% | 96.1% | 100% | 77.6% | 110% | 103% | 87.5% | 117% | 102% | -17.9% (active) | 38.1% | 96% | 104% | 106 | 103% | 99.2% | 102% | 100% | 97.2% | 95.9%
Cc1nc2sc(C(=O)Nc3cccc(Cl)c3)c(N)c2cc1C(O)c1ccccc1 (configuration not stated) | 49.9% | 44.6% | 24.4% | 45.7% | 62.4% | 30.5% | 46.4% | 8.38% (active) | 17.1% | 14.5% | 8.06% (active) | 11.3% | 19% | 41.4 | 71.6% | 40.6% | 28.7% | 6.3% (active) | 5.21% (active) | 
C=CC(C)(O)CC/C=C(\CO)C(=O)OC1C(C)OC(O[C@](C)(C=C)CC/C=C(\CO)C(=O)O[C@H]2C[C@@]3(C(=O)OC4OC(CO)C(O)C(O)C4OC4OC(C)C(OC5OC(CO)C(O)C5O)C(OC5OC(CO)C(O)C(O)C5O)C4O)C(CC2(C)C)C2=CCC4[C@@]5(C)CC[C@H](OC6OC(COC7OC(C)C(O)C(O)C7OC7OCC(O)C(O)C7O)C(O)C(O)C6NC(C)=O)C(C)(C)C5CC[C@@]4(C)[C@]2(C)C[C@H]3O)C(O)C1O (some centres not stated) | -73.8% (active) | -6.51% (active) | -30.1% (active) | -57.7% (active) | -83% (active) | -87.7% (active) | -70% (active) | -81% (active) | -17.1% (active) | -21.5% (active) | -26.7% (active) | 41.4% | 10.3% | 11.8 | -29.2% (active) | -79.8% (active) | -49.2% (active) | -94% (active) | 17.5% | -31.4% (active)
CC(C(=O)O)n1c(O)c(C=Nc2cccnc2)sc1=S (configuration not stated) | 114% | 96.4% | 88.7% | 50% | 111% | 102% | 79.7% | 95.4% | 92.7% | 94% | 97.8% | 83.6% | 90.7% | 98.9 | 92.4% | 98.4% | 84.2% | 105% | 98.7% | 74.9%
COc1cc2oc(-c3cccc(NC(=O)c4ccc5c(c4)OCO5)c3)cc(=O)c2c(OC)c1OC | 62.4% | 83.2% | 42.1% | 24.2% | 61.6% | 47.8% | 77.1% | 61.1% | -11.9% (active) | 2.9% (active) | 11.5% | -53.7% (active) | 46.3% | 93.9 | 58.1% | 98.1% | 47% | 53% | 57.6% | 45.2%
CC(C)C[C@@H](C(=O)N[C@H](C(=O)OC1CCCC1)c1ccccc1)[C@H](O)C(=O)NO | 33.2% | 67.5% | 86.5% | 50.8% | 70.4% | 85.9% | 76.2% | 40.7% | 67.8% | 63.4% | 51.1% | 29% | 52.7% | 59.8 | 53% | 67.5% | 73.4% | 43.4% | 101% | 74.6%
O=C1NC(=C(Cl)Cl)/C(=N/S(=O)(=O)N2CCCCC2)N1 | 40.7% | -23.9% (active) | 23.5% | 39.7% | 13.9% | 26.8% | 46% | 132% | -63.3% (active) | -48.7% (active) | -46% (active) | -22.7% (active) | 9.05% (active) | 90.9 | 79.9% | 94% | 1.81% (active) | -57% (active) | 98.5% | 29.1%
